{"source": "PubChem BioAssay AID463173", "about": "(ICCB-Longwood Screening Facility, Harvard Medical School, 2010)", "note": "About 4,300 (8.3%) of roughly 52,000 compounds were called active. For the sample, actives were picked, then their nearest neighbours and some compounds at random. Unmarked numbers belong to inactive results. No stated cut-off is given here; in the data, active means survival mostly below about 52% (no sharp cut-off); inactive means mostly above about 56%.", "data": [{"system": "DeltatarO mutant", "assay": "S. aureus survival, RN4220 and DeltatarO strains – OD600, teichoic acid synthesis inhibitors, primary screen (AID 463173)", "conditions": "S. aureus RN4220 wild type/DeltatarO growth, OD600, 18 h, hits give low values, screened at 18.75 µg/mL (by protocol)", "values": [{"smiles": "Cc1ccc(Cl)cc1N(C)C(=O)c1cc2c(Cl)nc3ccccc3c2s1", "survival": "54%"}, {"smiles": "CN(C)c1ccc(-n2c(CCC(=O)O)ccc2-c2ccccc2)cc1", "survival": "60%"}, {"smiles": "CCOc1ccccc1CN(CCc1ccc2c(c1)OCO2)Cc1ccccn1", "survival": "77%"}, {"smiles": "O=C(CSc1nc2c(oc3ccccc32)c(=O)n1-c1ccccc1)Nc1ccccc1F", "survival": "66%"}, {"smiles": "COc1ccc(NC(=O)c2cc(C3CC3)nc3c2c(C)nn3-c2ccccc2)c(OC)c1", "survival": "37% (active)"}, {"smiles": "CCc1ccc(NC(=O)CSc2cn(CC(=O)N3CCOCC3)c3ccccc23)cc1", "survival": "86%"}, {"smiles": "Cc1ccc(NC(=O)Cn2c(=O)ccc3cc(S(=O)(=O)N4CCC(C)CC4)ccc32)cc1Cl", "survival": "74%"}, {"smiles": "COc1ccc(CC(=O)NC2CC(=O)N(c3ccc(C)c(C)c3)C2)cc1OC", "note": "(centres undefined)", "survival": "63%"}, {"smiles": "O=C(Nc1ccccc1C(F)(F)F)N1CCOc2ccc(Cl)cc21", "survival": "46%"}, {"smiles": "Cc1ccc2sc(N3CCN(C(=O)CCS(=O)(=O)c4ccc(Cl)cc4)CC3)nc2c1C", "survival": "64%"}, {"smiles": "O=C(O)c1ccccc1SC1CC(=O)N(Cc2ccccc2)C1=O", "note": "(centres undefined)", "survival": "81%"}, {"smiles": "COc1ccc(N2CCN(C(=O)Nc3cn(CC(C)C)c(=O)c4ccccc34)CC2)cc1", "survival": "83%"}, {"smiles": "CCOCCCNC(=O)C(c1ccc(OC)cc1)N(Cc1cccs1)C(=O)c1ccc(NC(C)=O)cc1", "note": "(centres undefined)", "survival": "53%"}, {"smiles": "CN(c1ccc(Cl)cc1)S(=O)(=O)c1nnc(NC(=O)c2ccco2)s1", "survival": "62%"}, {"smiles": "O=C(CN1N=C(c2ccc(Cl)cc2)CCC1=O)NCCc1ccc(Cl)cc1", "survival": "94%"}, {"smiles": "Cc1ccc(Nc2c(-c3ccsc3)nc3cccc(C)n23)cc1", "survival": "25% (active)"}, {"smiles": "COc1ccc(OC)c(-c2noc(N3CCN(c4cc(C)ccc4C)CC3)n2)c1", "survival": "87%"}, {"smiles": "Cc1ccc(S(=O)(=O)N2CCN(Cc3ccccc3Cl)CC2)cc1", "survival": "13% (active)"}, {"smiles": "COC(=O)c1cc2occc2n1CC(=O)Nc1cccc(SC)c1", "survival": "102%"}, {"smiles": "Cc1cccc(NC(=O)C2CCN(S(=O)(=O)c3cccc4nsnc34)CC2)c1", "survival": "84%"}, {"smiles": "CC(C)CNS(=O)(=O)c1ccc(S(=O)(=O)N2CCCC(C(=O)NC3CCCCC3)C2)cc1", "note": "(centres undefined)", "survival": "75%"}, {"smiles": "CCc1ccc(C2c3c(n[nH]c3C)C(=O)N2c2ccc(C)cc2)cc1", "note": "(centres undefined)", "survival": "8% (active)"}, {"smiles": "Cc1ccc(C(=O)Nc2cc(-c3nc4cc(Cl)ccc4o3)ccc2C)c(C)c1", "survival": "85%"}, {"smiles": "COc1ccc(N2CCN(CNC(=O)c3ccccc3)CC2)cc1", "survival": "95%"}]}]}
